Here are results for two sequences from patent publication US20220289795, “EFFICIENT METHOD FOR PREPARING PPR PROTEIN AND USE OF THE SAME” (EditForce, Inc., published 2022).

In this assay the target is T1, v3.1_PPR16 (Artificial Sequence).
T1 chain: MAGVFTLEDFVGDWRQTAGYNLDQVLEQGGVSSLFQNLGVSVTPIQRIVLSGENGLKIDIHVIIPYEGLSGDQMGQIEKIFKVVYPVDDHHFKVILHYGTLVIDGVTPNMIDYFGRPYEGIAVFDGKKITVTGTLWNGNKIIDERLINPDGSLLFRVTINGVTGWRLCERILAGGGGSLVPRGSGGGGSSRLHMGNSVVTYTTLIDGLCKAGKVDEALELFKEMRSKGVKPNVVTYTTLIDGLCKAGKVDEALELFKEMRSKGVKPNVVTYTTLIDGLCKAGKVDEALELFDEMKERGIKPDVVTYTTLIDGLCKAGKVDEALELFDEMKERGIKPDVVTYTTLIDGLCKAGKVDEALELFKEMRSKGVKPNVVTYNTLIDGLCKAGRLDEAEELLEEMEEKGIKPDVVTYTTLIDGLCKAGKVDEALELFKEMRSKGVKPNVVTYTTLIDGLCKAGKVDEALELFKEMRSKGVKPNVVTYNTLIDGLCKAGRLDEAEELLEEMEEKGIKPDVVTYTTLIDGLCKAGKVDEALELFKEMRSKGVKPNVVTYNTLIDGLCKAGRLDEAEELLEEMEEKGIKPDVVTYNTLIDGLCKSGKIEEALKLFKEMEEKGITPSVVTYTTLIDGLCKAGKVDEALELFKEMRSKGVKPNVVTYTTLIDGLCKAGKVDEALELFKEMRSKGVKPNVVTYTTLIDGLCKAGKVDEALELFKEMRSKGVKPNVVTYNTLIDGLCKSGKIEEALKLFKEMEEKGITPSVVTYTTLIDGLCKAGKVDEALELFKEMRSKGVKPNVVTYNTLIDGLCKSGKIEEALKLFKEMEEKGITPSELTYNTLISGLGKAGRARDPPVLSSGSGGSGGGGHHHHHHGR
As to the kind of experiment: RPB-ELISA. The conditions noted are these: tags: N-terminal luciferase, C-terminal 6xHis; label: 5'-biotin; ssRNA. As for the experimental part:
RNA probes consisting of a designed 30-base sequence containing 18 bases of the target sequence and modified by biotinylation at the 5′ end (RNA_1, RNA_2, RNA_3, RNA_4, and RNA_5, SEQ ID NOS: 61 to 65) were synthesized (Grainer). To a streptavidin-coated plate (Thermo fisher), the 5′-end biotinylated RNA probes were added, reaction was allowed at room temperature for 30 minutes, and the plate was washed with a lysis buffer (20 mM Tris-HCl, pH 7.6, 150 mM NaCl, 5 mM MgCl₂, 0.5% NP-40, 1 mM DTT, 0.1% BSA). For background measurement, wells to which RNA was not added, but 100 μL of the lysis buffer, 1 μL of 100 mM DTT, and 1 μL of 40 unit/4 RNase inhibitor (Takara, 2313A) were added were also prepared. Then, 200 μL of a blocking buffer (20 mM Tris-HCl, pH 7.6, 150 mM NaCl, 5 mM MgCl₂, 0.5% NP-40, 1 mM DTT, 1% BSA) was added, and the plate surface was blocked at room temperature for 30 minutes. Then, 100 μL of E. coli lysate containing luciferase-fused PPR protein having a luminescence level of 1.5×10⁸ LU/μL was added to each well, and the binding reaction was allowed at room temperature for 30 minutes. The well was washed 5 times with 200 μL of a washing buffer (20 mM Tris-HCl, pH 7.6, 150 mM NaCl, 5 mM MgCl₂, 0.5% NP-40, 1 mM DTT). […] The background (luminescence signal value obtained with adding the PPR protein and without adding RNA) was subtracted from the luminescences of the samples to which a solution containing each RNA and PPR protein was added, and the obtained values were used as the binding powers between the PPR protein and RNA.
By using the V3.1 motif, PPR proteins for the same 23 kinds of target sequences were similarly prepared (SEQ ID NOS: 411 to 433 for the nucleotide sequences, and SEQ ID NOS: 434 to 456 for the amino acid sequences), and bindings of all the combinations were analyzed by using RPB-ELISA. The experimental method was the same as that used in Example 3.
For the sequence GGUGGUGAGGCCCUGGGC, the binding signal is 20.6 log2 luminescence.
Consider GUGGGGGUGGUAGGAAAU, for which the binding signal amounted to 22.6 log2 luminescence.
